GALR2 agonist: agonists of human galanin receptor 2 (GALR2); activation, % (test concentration not listed); GALR2-expressing cells, agonist activation read-out; actives 0.48% (n = 140,000); O43603; AID 803; in the data active = activation above about 5%, passing the limit was not always enough
S1P2 blocker: antagonists of human S1P2 receptor. cell-based S1P2 antagonist assay, inhibition at 5 uM. actives 0.21% (n = 97,000). inhibition, % at 5 µM; in the data active = inhibition above about 45%;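 also: CRE beta-lactamase reporter cells expressing human S1P2 stimulated with S1P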
S1P2 ag: activates the human S1P2 receptor; O95136; S1P2-expressing cell line, agonist reporter read-out; activation, % at 4.5 µM; actives 0.46% (n = 97,000); AID 729; in the data active = activation above about 16%
GALR2 antag: GALR2 (human) receptor antagonism | actives 0.39% (n = 140,000) | inhibition, % at 4 µM | O43603 | GALR2-expressing cells, antagonist mode; in the data active = inhibition above about 27%;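 also: cells stimulated with galanin 1-16 at roughly its EC80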
FAK inh: inhibitors of human focal adhesion kinase | Q05397 | inhibition, %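 (tested at 7 µM)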 | biochemical FAK kinase activity assay | AID 727 | actives 0.84% (n = 97,000); in the data active = inhibition above about 19%
Target sequence (Q05397 whole entry, looked up): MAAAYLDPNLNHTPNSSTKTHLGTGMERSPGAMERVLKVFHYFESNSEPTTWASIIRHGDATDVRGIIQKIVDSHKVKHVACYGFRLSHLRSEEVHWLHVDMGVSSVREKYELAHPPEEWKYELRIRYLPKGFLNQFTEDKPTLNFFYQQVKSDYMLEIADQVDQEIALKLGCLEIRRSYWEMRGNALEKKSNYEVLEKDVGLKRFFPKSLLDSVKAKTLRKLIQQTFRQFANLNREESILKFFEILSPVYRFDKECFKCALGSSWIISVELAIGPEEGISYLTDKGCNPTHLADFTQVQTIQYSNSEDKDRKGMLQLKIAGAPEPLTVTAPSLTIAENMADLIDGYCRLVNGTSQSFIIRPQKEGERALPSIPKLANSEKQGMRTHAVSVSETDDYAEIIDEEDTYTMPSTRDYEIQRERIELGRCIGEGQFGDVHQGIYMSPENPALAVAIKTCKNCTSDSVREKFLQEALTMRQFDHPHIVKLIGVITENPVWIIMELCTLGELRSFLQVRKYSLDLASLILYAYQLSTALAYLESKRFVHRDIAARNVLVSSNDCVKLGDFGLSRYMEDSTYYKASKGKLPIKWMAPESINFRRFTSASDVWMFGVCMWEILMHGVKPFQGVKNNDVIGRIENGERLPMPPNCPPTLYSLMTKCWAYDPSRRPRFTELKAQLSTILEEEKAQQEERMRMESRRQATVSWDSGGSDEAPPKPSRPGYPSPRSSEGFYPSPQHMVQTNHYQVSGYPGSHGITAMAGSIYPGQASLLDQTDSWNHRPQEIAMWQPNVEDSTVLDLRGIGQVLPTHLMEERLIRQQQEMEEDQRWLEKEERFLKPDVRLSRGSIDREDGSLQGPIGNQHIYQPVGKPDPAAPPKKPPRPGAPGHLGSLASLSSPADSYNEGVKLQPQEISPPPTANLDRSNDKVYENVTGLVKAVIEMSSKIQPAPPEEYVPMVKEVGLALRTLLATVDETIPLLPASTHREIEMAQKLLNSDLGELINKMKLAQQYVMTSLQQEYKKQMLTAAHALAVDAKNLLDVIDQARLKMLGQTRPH
SDO1 yeast rescue: compounds rescuing growth of sdo1-depleted yeast, bone marrow failure model | z-score at 10 µM | AID 817 | actives 0.21% (n = 140,000) | S. cerevisiae sdo1-depleted JHY4D growth rescue, OD600 30 h; hits give high values; pdr5 snq2 efflux-pump mutant strain;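 active = z-score above 3 at both the 24 hr and the 30 hr optical density reads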
GALR2 ag confirm: confirmation of human galanin receptor 2 (GALR2) agonists; shares compounds with GALR2 agonist; GALR2-expressing cells, agonist activation; activation, % at 5.6 µM; actives 10% (n = 460); AID 864; in the data active = activation above about 8.4%
BLA activ ctr: activates beta-lactamase reporter in GALR2 agonist counterscreen; shares compounds with GALR2 agonist; CHO NFAT-bla reporter, beta-lactamase FRET activation; activation, % at 5.6 µM; actives 10% (n = 460); AID 865;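 active = activation above the screen-wide mean activation plus 3 SD, cut at about 8% in these data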
Numbers stand for hits; 0 = inactive; - = not tested or not shown. Sampled rows, rich in hits. Any-hit rate of the full collection: about 1.9%.

SMILES | GALR2 agonist | S1P2 blocker | S1P2 ag | GALR2 antag | FAK inh | SDO1 yeast rescue | GALR2 ag confirm | BLA activ ctr
CCOC(=O)/C(=C\Nc1ccccc1C(F)(F)F)Sc1ncc(C(F)(F)F)cc1Cl | 0 | 0 | 0 | 0 | 0 | 0 | 0 | 0
O=C(Nc1ccc(Br)cc1)c1ccc(N2C(=O)C3CC=C(Cl)CC3C2=O)cc1 (stereo not given) | 12.3 | 0 | 0 | 0 | 0 | 0 | 0 | 0
O=C(CN(Cc1ccco1)S(=O)(=O)c1cccs1)Nc1ccccc1C(F)(F)F | 0 | 0 | 0 | 0 | 0 | 0 | - | -
COc1ccc(C(=O)NC2c3ccccc3-c3ccccc32)cc1 | 0 | - | - | 0 | - | 0 | - | -
CC(C)NC(=O)c1ccccc1NC(=O)/C=C/c1cccc([N+](=O)[O-])c1 | 25.4 | - | - | 0 | - | 0 | 11.0 | 21.6
COc1cc(NC(=O)C2CCCN(S(=O)(=O)c3ccc4c(c3)oc(=O)n4C)C2)cc(OC)c1 (stereo not given) | 0 | 0 | 0 | 0 | 0 | 0 | - | -
Cn1c(=O)oc2cc(S(=O)(=O)N3CCCC(C(=O)Nc4ccccn4)C3)ccc21 (stereo not given) | 16.9 | 0 | 0 | 0 | 0 | 0 | 0 | 0
Cn1nc(OC(=O)Nc2ccc(F)cc2)cc1C(F)(F)F | 62 | 0 | 0 | 0 | 0 | 0 | 0 | 0
CCOC(=O)c1[nH]c(C)c(C(=O)Nc2ccc(C)c(Cl)c2)c1C | 0 | 0 | 0 | 0 | 0 | 0 | - | -
O=C(Nc1ccc(O)cc1)/C(=C\c1cccs1)NC(=O)c1ccccc1 | 8.8 | - | - | 0 | - | 0 | 0 | 0
COc1cc(/C=N/NC(=O)CN2CCCCC2)ccc1OCc1ccccc1 | 0 | - | - | 0 | - | 0 | - | -
CCN(CC)c1ccc2cc(S(=O)(=O)c3ccc(Cl)cc3)c(=O)oc2c1 | 43 | - | - | 0 | - | 0 | 16 | 29
C/C(CC(=O)Nc1ccc(Cl)c(C(F)(F)F)c1)=N\NC(=O)c1cc2ccccc2cc1O | 0 | - | - | 0 | - | 0 | - | -
CCc1ccc(-c2cc(C(F)(F)F)n3nc(C(=O)Nc4c(C)nn(Cc5ccc(F)cc5)c4C)cc3n2)s1 | 13 | 0 | 0 | 0 | 0 | 0 | 0 | 0
CCn1ccc(C(=O)Nc2c(C)nn(Cc3c(F)c(F)c(F)c(F)c3F)c2C)n1 | 0 | - | - | 0 | - | 0 | - | -
O=C(O)CC1(c2ccccc2)C(=O)c2ccccc2C1=O | 10 | - | - | 0 | - | 0 | 0 | 0
CCOC(=O)c1[nH]c2ccc(Cl)cc2c1NC(=O)/C=C/c1ccc2c(c1)OCO2 | 14.0 | - | - | 0 | - | 0 | 8.5 | 0
O=C(NCCc1nc2ccccc2[nH]1)/C(=C/c1ccco1)NC(=O)c1ccc(Br)o1 | 0 | - | - | 0 | - | 0 | - | -
COc1ccc([N+](=O)[O-])cc1NC(=O)C1CCCCC1C(=O)O (stereo not given) | 0 | - | - | 0 | - | 0 | - | -
CCOC(=O)/C=c1\s/c(=C\c2ccc(C)cc2)c(=O)n1CC(=O)NCc1ccco1 | 8.2 | - | - | 0 | - | 0 | 0 | 0
CCCCNC(=O)c1ccc2nc(-c3ccco3)c(-c3ccco3)nc2c1 | 0 | - | - | 0 | - | 0 | - | -
O=C1CSC(=Nc2cc(Cl)ccc2Cl)N1 | 27 | 0 | 0 | 0 | 0 | 0 | 0 | 0
CSc1nnc2c3cc(C)ccc3n(Cc3ccccc3)c2n1 | 10 | - | - | 0 | - | 0 | 0 | 0
CCCOc1ccc(/C=C/C(=O)NCc2ccccc2)cc1 | 0 | - | - | 0 | - | 0 | - | -
O=S(=O)(Nc1cc2nc3ccccc3nc2n1Cc1ccccc1)c1ccc(Cl)cc1 | 14 | - | - | 0 | - | 0 | 0 | 0
SMILES | GALR2 agonist | S1P2 blocker | S1P2 ag | GALR2 antag | FAK inh | SDO1 yeast rescue | GALR2 ag confirm | BLA activ ctr
CCCCNC(=O)c1ccc(Cn2c(=S)[nH]c3c([nH]c4ccc(OC)cc43)c2=O)cc1 | 10 | - | - | 0 | - | 0 | 0 | 0
O=C(c1cccc(C(=O)N2CCN(c3ncccn3)CC2)c1)N1CCN(c2ncccn2)CC1 | 0 | 0 | 0 | 0 | 0 | 0 | - | -
COc1cc(-c2cc(C(=O)Nc3c(Cl)cc(Cl)cc3Cl)c3ccccc3n2)cc(OC)c1OC | 0 | - | - | 0 | - | 0 | - | -
Cc1nc(NCCCn2ccnc2)c2ccccc2n1 | 0 | - | - | 0 | - | 0 | - | -
CCOC(=O)c1[nH]c(C)c(C(=O)Nc2ccc(C)c(F)c2)c1C | 43.8 | - | - | 0 | - | 0 | 0 | 0
CC(C)NC(=S)NNC(=O)C12CC3CC(CC(C3)C1)C2 | 12.0 | 0 | 0 | 0 | 0 | 0 | 0 | 0
Cc1c(/C=N/n2cnnc2)c2ccccc2n1C | 12 | 0 | 0 | 0 | 0 | 0 | 0 | 0
CCOc1ccc(-c2c[n+]3c(n2-c2ccccc2)CCCCC3)cc1 | 0 | - | - | 0 | - | 0 | - | -
CCOc1ccccc1NC(=O)CSc1ncnc2c1oc1ccccc12 | 0 | 0 | 0 | 0 | 0 | 0 | - | -
CCOC(=O)c1cnc2c(-c3ccccc3)c(C)nn2c1N | 0 | 0 | 0 | 0 | 0 | 0 | - | -
Nc1nc2ccccc2n1CCOc1ccccc1Cl | 0 | 0 | 0 | 0 | 0 | 0 | - | -
COc1cc(NC(=O)c2ccc(Cl)cc2Cl)ccc1-c1cc2ccccc2oc1=O | 13.2 | 0 | 0 | 0 | 0 | 0 | 0 | 0
CCCCn1c2c(c3ccccc31)CCc1nonc1-2 | 0 | 0 | 0 | 0 | 0 | - | - | -
CS(=O)(=O)N(CC(=O)Nc1cccc(Cl)c1Cl)c1ccccc1 | 0 | 0 | 0 | 0 | 0 | 0 | - | -
CC(=O)c1ccc(OCCCC(=O)OCC(=O)N2CCN(c3ccccc3)CC2)cc1 | 68 | 0 | 0 | 0 | 0 | 0 | 0 | 0
Cc1cccc(CC(Cc2nc3ccccc3[nH]2)c2nc3ccccc3[nH]2)c1 (stereo not given) | 0 | 0 | 0 | 0 | 0 | 0 | 15.2 | 29.4
Cc1cc(C)c2c(N)c(C(=O)NCC3CCCCC3)sc2n1 | 28 | 0 | 0 | 0 | 0 | 0 | 0 | 0
CCCCCCc1cc2cc(S(=O)(=O)c3ccc(Cl)cc3)c(=O)oc2cc1O | 20 | - | - | 0 | - | 0 | 15 | 46
O=C(CN1CCCCC1)N/N=C/c1ccccc1OCc1ccccc1 | 0 | - | - | 0 | - | 0 | - | -
CCOC(=O)COn1c(=O)c(C)[n+]([O-])c2ccccc21 | 31 | 0 | 0 | 0 | 0 | 0 | 0 | 0
Cc1nc(-n2[nH]c3c(c2=O)CCCC3)[nH]c(=O)c1Cc1ccccc1 | 0 | 0 | 0 | 0 | 0 | 0 | 0 | 29
CCN(CC)S(=O)(=O)c1ccc(C)c(NC(=O)COc2ccc(Cl)cc2Br)c1 | 10.2 | - | - | 0 | - | 0 | 0 | 0
Cc1ccccc1NC(=O)COC(=O)/C=C/c1cccc(C(F)(F)F)c1 | 0 | - | - | 0 | - | 0 | - | -
O=C(NCc1ccco1)c1cnc2ccccn2c1=O | 0 | - | - | 0 | - | 0 | - | -
CCc1nccn1S(=O)(=O)c1ccc(Br)cc1Br | 0 | - | - | 0 | - | 0 | - | -
N#Cc1ccc(Oc2cccnc2)cc1C#N | 0 | 0 | 0 | 0 | 0 | 0 | - | -
C=CCn1cc(/C=N\NC(=O)c2cc3c(ccc4ccccc43)o2)c2ccccc21 | 0 | 0 | 0 | 0 | 0 | 0 | - | -
N#Cc1cc2c(=O)n3ccccc3nc2n(CCCN2CCOCC2)c1=O | 8.6 | - | - | 0 | - | 0 | 0 | 8.2

Bioassay records as filed in PubChem.
